# According to the supplement of paper PMC11417369:
# Over roughly 25,000 sequences, “ln(normalized median fluorescence intensity)” has its median near 6.7; the highest 2% begin near 10. The full list was thinned out, with the highest values kept by preference.
# Tested on: PfHDP1 homeodomain (GST-tagged)
# Test: gcPBM binding intensity (ln(normalized median fluorescence intensity)); higher = stronger DNA binding
# In short: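 Alexa488 anti-GST antibody, scanned at 488 nm, detected GST-tagged P. falciparum DNA-binding domains that had been expressed in E. coli and incubated for 1 h on an Agilent 4 × 180k array. The array carried primer-extended double-stranded 36-bp intergenic genomic probes and negative controls. Binding intensity is the highest Masliner-normalised natural-log median intensity across replicate spots of either orientation of each probe.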
row,Sequence,gcPBM binding intensity (ln)
1,AATTATAATTAATAGAGTACTGAATATATATATATA [XGTACX_site8683],8.9
2,TATATATATTAGTGTGCACACTTTTTATTTTTATCC [CACACA_site8506],10.5
3,TAAGAAATAAATAGTACACACATAGACACCCACCCA [CACACA_site8429],7.64
4,CTTATTTTGTTATAAGTGCATTTTTTAAAATTTCTT,8.33
5,TATATAACATATGGGACACACATGCAACTGTTATAT [CACACA_site3792],6.89
6,TATATTAACAAAATGGTGCAATAATTTCTATATTGT [GTGCAC_site9430],10.4
7,CAGGTGCACTATATTACACACGCTTCTTTTTTTTTA [CACACA_site2069],11
8,ATACATATATATGTGTGTACATATGTGTATACATTT [XGTACX_site6544],6.84
9,AAATAAAAATTAAAAAAATAGAAACGAATTGAATGC [TGCATGCA_negctrl_site365],6.69
10,CTTATGTGCATACCTACACACTTACAGATATATATA [CACACA_site5622],9.61
11,TATAATATTCCTTTTTAACACACATATGAACAAATA [CACACA_site7932],6.77
12,TACAACAATTTTTGCACACACCAAAACATAAAATAA [CACACA_site4964],10.3
13,AAAAAAATGAAGAAATGTACAAATTTCATTAATTTT [XGTACX_site354],6.05
14,ATTTATATTAAAAGTGTGCACTTTTTTTTTTTTTTT,8.1
15,AATGTATTCTCTCATGCACACTTTCTTTAAGGGACC [CACACA_site5245],8.87
16,TATATATATATTTTTGCACACATTTTTTAAGGTACA [CACACA_site2145],10.3
17,ACAGAATACATATACACACATACAAAAAAGTGCATA [CACACA_site987],7.81
18,TATCGAGCCATTTTTACATGCAATTATACATAATTT [TGCATGCA_site987],6.73
19,CATATTTTGTGAAAAAGTACATATATATATATATAT [XGTACX_site6295],9.38
20,TAATAAATCAAATGCACACACACAAAAAAAAAAAAA [CACACA_site161],10
21,AGTATAAATAAATCATAAACATATATATATATATAT [GTGCAC_negctrl_site356],9.35
22,TATATCAAAATACATACACACATTTGTATTTACATT [CACACA_site5485],6.58
23,AATATTAACAATCGCACACATATTATTTTTCCAAAA [CACACA_site4982],7.13
24,TTACACAAACAAATTATGGACACATAAGTAAAAGGA [CACACA_negctrl_site1622],6.97

row,Sequence,gcPBM binding intensity (ln)
1,AACAACAACTAATATGCACACATTTAAAAACAAAAT [CACACA_site2440],9.7
2,TATATATATATATATGCATGTACATATATTTGTTAT [TGCATGCA_site379],9.2
3,TTAGGAAGCTCACAAAATAAAGTGAAAAGAAGAAAA [XGTACX_negctrl_site572],6.45
4,TTGCAACTCTTCAATCGTACACATTATTTATTATAT [XGTACX_site1377],6.89
5,TAAATTATAATATGCACACAAAATGTTATATTAAAA [CACACA_site376],9.55
6,AATATAAATAAAAACACACACACACCGATATATATA [CACACA_site5283],7.05
7,ATTATATATATTTATGCACACAAAATATATTATATA [CACACA_site9244],10.1
8,TTTTATGATAATTTTGCACACACTTAGGAAAAATTA [CACACA_site1556],10.4
9,GGCGTATGTGTATATACACACCCACGTATATATATA [CACACA_site9046],8.02
10,AAAATGTATTCTCTCATGCACACTTTCTTTAAGGGA [CACACA_site2196],8.5
11,TTTATTTATTTAATTACACACGAACATATAACCATT [CACACA_site7952],6.8
12,TATTTATGCACGCGTGCACACACATATGAAAAAAGG [CACACA_site9090],10.9
13,GGTGCACCCATATACACACACAAATACAATGATAAA [CACACA_site1132],10.2
14,CATCAATGCTAATTATGTACTTACATAAATAACCCT [XGTACX_site968],6.52
15,TTATAAAAAATTTTAGTGCATATATGATTTATATAT [GTGCAC_site9831],9.44
16,TAAGGAAAAAATTATAGTACATAATAAATGTATATA [XGTACX_site8328],6.15
17,TATATATTCATAAAGTGTACATGTTTATATATATAT [XGTACX_site7585],8.53
18,AGACACGTATACGATGCACACGTATGCTTTATATAT [CACACA_site9363],8.32
19,GAACAATATATTTGCACACAAAAAATATATATTTAT [CACACA_site3317],10.7
20,TATGTGTATAATAAAAGTACATATATTATTATATAA [XGTACX_site8556],6.35
21,ATTATATTTATGTTGGTGCATTATACATGAAATTTA,10.5
22,ATATATATATATAGTGCACACATATAAAATATATAT [CACACA_site8884],10.3
23,TTATTATGTATATATGCACACAATACCCAAAACAAC [CACACA_site80],9.84
24,ACATAAAATAAATATACACACATATGTATATATCAT [CACACA_site7424],6.52
